Screening data (PubChem BioAssay)
This is one part of a sample in which hits are shown more often than they occur.
GIRK2 act: GIRK2 channel activators by thallium flux | P48051 | HEK293 GIRK2/NPY4 cells, thallium flux fluorescence | activation (% efficacy), % for hits at 37.5 µM | 34,000 tested, under 10 active | AID 1259324;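 active means primary screen hit, no activity in plain HEK293 cells, and in GIRK2-only cells above 5% efficacy rising with concentration; inactive means the rest, including fluorescent compounds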;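 further: efficacy is normalized control-subtracted fluorescence 15 s after thallium addition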
AMPAR-TARP mod: modulates AMPAR-stargazin complexes; O88602+P19491; HEK293 GluA2+stargazin, membrane potential dye (FDSS), glutamate EC50; hits were called plate by plate, in both directions; calls only at 30 µM; 3.5% of 40,000 active; AID 1259245;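 active means any of four per-well response measures lying three or more SD from its plate-wide compound average, in either direction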
Target sequence (O88602 whole entry, looked up): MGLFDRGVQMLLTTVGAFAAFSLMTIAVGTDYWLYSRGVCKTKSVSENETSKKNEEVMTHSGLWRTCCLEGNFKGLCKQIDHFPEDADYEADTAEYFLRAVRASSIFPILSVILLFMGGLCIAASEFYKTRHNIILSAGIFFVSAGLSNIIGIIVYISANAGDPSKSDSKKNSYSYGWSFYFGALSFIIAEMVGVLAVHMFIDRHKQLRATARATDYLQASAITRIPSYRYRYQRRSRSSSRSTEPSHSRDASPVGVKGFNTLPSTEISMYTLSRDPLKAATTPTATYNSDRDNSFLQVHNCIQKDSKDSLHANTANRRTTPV
Target sequence (P19491 whole entry, looked up): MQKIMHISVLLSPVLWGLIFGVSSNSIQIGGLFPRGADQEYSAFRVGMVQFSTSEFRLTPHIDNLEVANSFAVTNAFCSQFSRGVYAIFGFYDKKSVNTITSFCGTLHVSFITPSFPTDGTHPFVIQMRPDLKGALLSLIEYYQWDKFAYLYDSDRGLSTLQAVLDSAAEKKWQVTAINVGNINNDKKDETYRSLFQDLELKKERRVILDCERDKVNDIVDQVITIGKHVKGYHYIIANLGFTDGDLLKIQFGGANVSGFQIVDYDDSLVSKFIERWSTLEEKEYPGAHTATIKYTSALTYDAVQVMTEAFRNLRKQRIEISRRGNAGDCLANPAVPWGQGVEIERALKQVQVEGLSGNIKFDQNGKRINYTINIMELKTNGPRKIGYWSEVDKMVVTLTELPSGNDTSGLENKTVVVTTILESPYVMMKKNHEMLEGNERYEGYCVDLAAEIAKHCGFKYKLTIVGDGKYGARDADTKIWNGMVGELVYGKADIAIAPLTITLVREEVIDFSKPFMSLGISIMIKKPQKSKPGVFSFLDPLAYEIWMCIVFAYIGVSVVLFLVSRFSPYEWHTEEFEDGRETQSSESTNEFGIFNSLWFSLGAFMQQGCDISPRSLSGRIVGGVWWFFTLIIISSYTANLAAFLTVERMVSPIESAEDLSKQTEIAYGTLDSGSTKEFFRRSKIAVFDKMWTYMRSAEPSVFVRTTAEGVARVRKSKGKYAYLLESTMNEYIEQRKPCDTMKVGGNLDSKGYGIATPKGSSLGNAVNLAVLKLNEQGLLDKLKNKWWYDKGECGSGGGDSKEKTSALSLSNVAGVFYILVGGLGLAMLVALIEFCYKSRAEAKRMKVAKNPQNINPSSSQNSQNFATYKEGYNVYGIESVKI
* = called active by the depositor; i = inactive; . = no result given; + = active, no number.

SMILES	GIRK2 act	AMPAR-TARP mod
O=S(=O)(NCC1(c2cccs2)CCCC1)c1ccc2c(c1)OCCO2	i	.
CC(=O)Nc1cccc(NC(=O)C(=O)NCCCN(C)C)c1	.	+
CSCCC(C)(O)CNC(=O)c1ccc(C#N)cc1 (stereo unspecified)	.	i
CCOCCn1c(-n2nc(C)cc2C)nc2c1c(=O)n(Cc1ccc(F)cc1)c(=O)n2C	i	i
Cc1ccc(Cl)cc1NC(=O)Cn1c(=O)n(C2CC2)c(=O)c2nscc21	i	+
COC(=O)C(C)n1c(C)cn2c3c(=O)n(C)c(=O)n(C)c3nc12 (stereo unspecified)	i	+
CCN(CC)C(=O)Oc1ccc2c(=O)c(-c3ccccc3)c(C)oc2c1	.	i
CCOc1ccc(NC(=O)Cn2cc(OC)c(=O)cc2CSc2nc(C)cs2)cc1	i	i
O=S(=O)(NCC1CCN(C2CCCC2)CC1)c1cccc2ccccc12	i	i
O=C(NCCCn1cccc1)c1cc(-c2ccccc2)n[nH]1	i	i
COCCN1CCC(CNC(=O)c2cc(Cl)ccc2OC)CC1	i	.
C=CCNC(=O)Nc1ccccc1NC(=O)c1ccsc1	i	.
Cc1nc2c(c(=O)c3ccccc3n2C)c(=O)n1C1CCCCCC1	.	+
COc1ccc(-c2c(NC(=O)c3cccs3)sc3ccccc3c2=O)cc1	i	i
COc1ccc(S(=O)(=O)NCCNc2ccc(Nc3ccncc3)nn2)cc1OC	i	i
Cc1cccc(NC(=O)CSc2ncc(S(=O)(=O)c3cccc(Cl)c3)c(=O)[nH]2)c1C	.	i
CCn1nccc1C(=O)Nc1sc2c(c1C(N)=O)CCN(C(C)=O)C2	i	i
CC1=NN(c2ccccc2)C(=O)C1C(=O)c1sc(-c2ccccc2)nc1C (stereo unspecified)	i	i
Cc1cccc(N(C)S(=O)(=O)c2cc(N(C)S(=O)(=O)c3ccccc3)c(C)cc2C)c1	.	i
O=C(C1CC1)N1CCc2ccc(NS(=O)(=O)c3ccc(Cl)cc3)cc21	i	i
O=C(Cn1c(CO)cnc1SCC(=O)N1CCc2ccccc21)NC1CC1	i	i
COc1ccccc1-c1csc(-c2ccccn2)n1	i	i
COc1cc2cc(CNc3ccccc3)c(=O)n(CC(=O)Nc3ccc4c(c3)OCO4)c2cc1OC	.	+
CC(=O)N1CCc2c(sc(NC(=O)c3ccn(C)n3)c2-c2nc3ccccc3s2)C1	.	i
CCCCN1CC(c2nc3ccccc3n2CCOc2cccc(C)c2)CC1=O (stereo unspecified)	.	+
SMILES	GIRK2 act	AMPAR-TARP mod
COc1ccc(C(=O)/C=C/c2ccccc2Cl)c(OC)c1	.	i
COc1ccc(S(=O)(=O)CCC(=O)N(Cc2ccccc2)c2nc3ccccc3s2)cc1	i	i
O=C(NNC(=O)c1cc2ccccc2oc1=O)c1ccc(=O)n(Cc2ccccc2)c1	i	+
Cc1ccc(NC(=O)Cn2c(=O)n(C3CC3)c(=O)c3nscc32)c(C)c1	i	i
COC(=O)c1ccc(OC)c(Cn2cnc3c(-c4ccccc4)csc3c2=O)c1	i	i
COc1cn(CC(=O)NCc2ccccc2)c(CSc2nc(C)cc(C)n2)cc1=O	i	i
c1ccn2cc(C34CC5CC(CC(C5)C3)C4)nc2c1	.	+
CC(C(=O)N1CCN(c2cccc(Cl)c2)CC1)c1ccc([N+](=O)[O-])cc1 (stereo unspecified)	.	+
COc1ccc2cc(CCNC(=O)c3ccc(S(=O)(=O)N(C)C)cc3)c(=O)[nH]c2c1	.	i
Cc1cc(C)c2c(n1)nn1c(NCCC3=CCCCC3)cc(C)nc21	i	i
O=C(CN1CCN(C2c3ccccc3-c3ccccc32)CC1)Nc1cccc(F)c1	.	i
CCOc1ccccc1C(=O)N1CCN(c2ncnc3c2nnn3-c2ccc(OC)cc2)CC1	.	+
COCCN(CCOC)S(=O)(=O)CCNC(=O)c1ccccc1	.	i
CC1=NN(c2ccccc2)C(=O)C1C(=O)c1ccc(S(=O)(=O)N(C)C)cc1 (stereo unspecified)	i	i
COc1cc(CCN2C(=O)c3cccc4cccc(c34)C2=O)c(S(=O)(=O)N2CCCC2)cc1OC	.	i
CCOc1ccccc1C(=O)NC1CC(=O)N(c2ccccc2)C1 (stereo unspecified)	.	i
CSCCC(C)(O)CNS(=O)(=O)c1ccc(Cl)s1 (stereo unspecified)	i	+
Cc1cccc(Nc2ccc(N3CCN(C(=O)Cc4cccs4)CC3)nn2)n1	i	+
CCN(CC)CCSc1ccnc2c1c(=O)n(C)c(=O)n2C	i	+
O=C(Nc1ccccc1)c1cccc2nc3ccccc3nc12	.	+
COc1ccc(-c2ccc(C)c(NC(=O)c3ccccc3OC)c2)nn1	i	+
O=S(=O)(CCCOc1ccc(F)cc1)NC1CCN(Cc2ccccc2)CC1	i	+
CCN(CC)CCCN1C(=O)C(=O)C(=C(O)c2ccc(OC)c(Cl)c2)C1c1ccco1 (stereo unspecified)	i	.
CCOC(=O)CC(=O)CSc1cc(C)c(C#N)c2nc3ccccc3n12	i	i
O=C(CCSc1ccccc1)Nc1cc(-c2cccs2)nn1CCO	i	+
SMILES	GIRK2 act	AMPAR-TARP mod
CS(=O)(=O)N1CCC(Cn2c(C(F)(F)F)nc3ccccc32)CC1	i	i
O=C(CCS(=O)(=O)c1ccc(Cl)cc1)Nc1nnc(-c2ccccn2)o1	i	+
CN(C)CCCN(C(=O)c1ccno1)c1nc2c(Cl)cccc2s1	i	.
CCN1CC(c2nc3ccccc3n2Cc2ccccc2)CC1=O (stereo unspecified)	.	i
Cc1ccsc1C(O)CNC(=O)CSCc1ccccc1 (stereo unspecified)	i	i
O=C(Nc1ccc(F)c(F)c1)c1ccc(=O)n(Cc2cccc(Cl)c2)c1	i	+
COc1cc([N+](=O)[O-])ccc1NC(=O)c1ccc(=O)n(Cc2cccc(C(F)(F)F)c2)c1	i	i
O=C(Nc1ccc(Cl)cc1)N(CCCO)CC(O)Cn1c2ccccc2c2ccccc21 (stereo unspecified)	i	+
CC(C(=O)NCCc1cccs1)n1nnc2ccccc2c1=O (stereo unspecified)	i	i
O=C(Nc1c2c(nn1-c1ccccc1)CS(=O)(=O)C2)C(=O)N1CCCCC1	i	i
CCOc1cc(/C=C/c2ccc3cccc(O)c3n2)cc(Br)c1O	.	i
Cc1cc(C)c(NC(=O)C(=O)NCC2(c3cccs3)CCCC2)c(C)c1	i	.
Cc1c(C)n2c3c(=O)n(Cc4ccc(F)cc4)c(=O)n(C)c3nc2n1CCCN(C)C	i	+
COc1nn(C)cc1C(=O)NCc1n[nH]c(=O)c2ccccc12	i	+
CC(C)(C)c1cc(NCCCn2ccnc2)n2ncc(-c3ccccc3)c2n1	i	i
CC1CCN(CC(O)COCCOc2ccc(Cl)cc2)CC1 (stereo unspecified)	.	+
Cc1cccc(OCC(=O)Nc2ccc3c(c2)N(CCC(C)C)C(=O)C(C)(C)CO3)c1	.	i
COc1ccc(-c2nnc(NC(=O)CCc3ccccc3)o2)cc1OC	i	i
O=C(c1ccc(Cl)s1)N1CCCSCC1CN1CCOCC1 (stereo unspecified)	i	.
COC(=O)/C=C1\S/C(=N/Nc2nc(C)cc(C)n2)N(c2ccccc2)C1=O	i	.
